Hit rate of the full screen: of about 5,500 compounds, about 2,000 (36%) were called active. Inconclusive results (about 18%) are left out. Cut-off read from the data, not from the text of the source: active = normalized growth mostly below about 0.91 (no sharp cut-off); inconclusive = no clear call, values can overlap the other calls; inactive = mostly above about 0.92. Some of the results follow.
Assay: chemical genetic growth profiling, strain panel (AID 1159580);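 note: tested at 20 µM; growth read once vehicle control cultures reached saturation at 30 °C; 1 = growth at the plate median or of vehicle wells; lower values mean less growth of the strain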
Settings: S. cerevisiae deletion strains, growth OD

Measured: normalized growth

CC1(C)S[C@@H]2[C@H](NC(=O)[C@H](C(=O)O)c3cccs3)C(=O)N2[C@H]1C(=O)O
inactive: locus YAL021C, strain ccr4, stronger effect = lower value 0.996 | locus YAL026C, strain drs2, stronger effect = lower value 1.02 | locus YAL030W, strain snc1, stronger effect = lower value 1.01 | locus YBL061C, strain skt5, stronger effect = lower value 1.01 | locus YBR009C, strain hhf1, stronger effect = lower value 1.03 | locus YBR023C, strain chs3, stronger effect = lower value 1.01 | locus YBR171W, strain sec66, stronger effect = lower value 1.03 | locus YBR231C, strain swc5, stronger effect = lower value 1.02 | locus YBR279W, strain paf1, stronger effect = lower value 1.01 | locus YCL011C, strain gbp2, stronger effect = lower value 1.01 | locus YCL016C, strain dcc1, stronger effect = lower value 0.998 | locus YCL061C, strain MRC1, stronger effect = lower value 1.01 | locus YCL069W, strain vba3, stronger effect = lower value 0.999 | locus YCR088W, strain abp1, stronger effect = lower value 0.996 | locus YDL005C, strain med2, stronger effect = lower value 1.01 | locus YDL040C, strain nat1, stronger effect = lower value 0.999 | locus YDR001C, strain nth1, stronger effect = lower value 1 | locus YDR069C, strain doa4, stronger effect = lower value 1.04 | locus YDR137W, strain rgp1, stronger effect = lower value 1.02 | locus YDR159W, strain sac3, stronger effect = lower value 1.01 | locus YDR195W, strain ref2 1.02 | locus YDR297W, strain sur2, stronger effect = lower value 1.01 | locus YDR334W, strain swr1, stronger effect = lower value 1 | locus YDR335W, strain msn5, stronger effect = lower value 1.01 | locus YDR392W, strain spt3, stronger effect = lower value 1.01 | locus YEL003W, strain gim4, stronger effect = lower value 1.01 | locus YEL037C, strain rad23, stronger effect = lower value 0.973 | locus YEL061C, strain CIN8 (second series), stronger effect = lower value 0.991 | locus YER015W, strain faa2, stronger effect = lower value 1.01 | locus YER016W, strain bim1, stronger effect = lower value 1 | locus YER111C, strain swi4, stronger effect = lower value 1.01 | locus YER155C, strain BEM2 (second series), stronger effect = lower value 1.04 | locus YFR010W, strain ubp6, stronger effect = lower value 1 | locus YGL167C, strain pmr1, stronger effect = lower value 1.01 | locus YGL173C, strain kem1, stronger effect = lower value 1.01 | locus YGL227W, strain vid30, stronger effect = lower value 1 | locus YGL240W, strain doc1, stronger effect = lower value 1.04 | locus YGL253W, strain hxk2, stronger effect = lower value 0.998 | locus YHR013C, strain ard1, stronger effect = lower value 1.03 | locus YHR027C, strain rpn1, stronger effect = lower value 1 | locus YHR030C, strain SLT2, stronger effect = lower value 1.01 | locus YHR079C, strain IRE1, stronger effect = lower value 1.02 | locus YHR142W, strain chs7, stronger effect = lower value 0.957 | locus YJL092W, strain hpr5, stronger effect = lower value 1 | locus YJL095W, strain BCK1 (second series), stronger effect = lower value 1 | locus YJL095W, strain BCK1, stronger effect = lower value 0.974 | locus YJL115W, strain asf1, stronger effect = lower value 1 | locus YJL129C, strain trk1, stronger effect = lower value 1.01 | locus YJL154C, strain vps35, stronger effect = lower value 0.999 | locus YJL164C, strain tpk1, stronger effect = lower value 0.999 | locus YJL166W, strain qcr8, stronger effect = lower value 1.01 | locus YJL187C, strain SWE1, stronger effect = lower value 1.02 | locus YJR066W, strain TOR1, stronger effect = lower value 0.952 | locus YKL160W, strain elf1, stronger effect = lower value 1.01 | locus YKR026C, strain gcn3, stronger effect = lower value 0.991 | locus YKR091W, strain srl3, stronger effect = lower value 1.01 | locus YLL001W, strain dnm1, stronger effect = lower value 0.999 | locus YLL026W, stronger effect = lower value 1.01 | locus YLL041C, strain sdh2, stronger effect = lower value 1.01 | locus YLR027C, strain aat2, stronger effect = lower value 1.01 | locus YLR113W, strain HOG1, stronger effect = lower value 0.971 | locus YLR221C, strain rsa3, stronger effect = lower value 0.989 | locus YLR258W, strain gsy2, stronger effect = lower value 1.02 | locus YLR262C, strain YPT6 (second series), stronger effect = lower value 0.996 | locus YLR320W, strain mms22, stronger effect = lower value 1.01 | locus YLR342W, strain FKS1, stronger effect = lower value 1.01 | locus YLR357W, strain rsc2, stronger effect = lower value 1.07 | locus YLR370C, strain arc18, stronger effect = lower value 1.01 | locus YLR384C, strain iki3, stronger effect = lower value 0.994 | locus YML120C, strain ndi1, stronger effect = lower value 1.01 | locus YMR058W, strain fet3, stronger effect = lower value 1.02 | locus YMR125W, strain sto1, stronger effect = lower value 1.03 | locus YMR129W, stronger effect = lower value 1 | locus YMR205C, strain PFK2, stronger effect = lower value 1.03 | locus YMR231W, strain pep5, stronger effect = lower value 1.01 | locus YNL071W, strain lat1, stronger effect = lower value 1.01 | locus YNL183C, strain NPR1, stronger effect = lower value 0.96 | locus YNL209W, strain ssb2, stronger effect = lower value 1.01 | locus YNL248C, strain rpa49, stronger effect = lower value 0.991 | locus YNL322C, strain KRE1 (second series), stronger effect = lower value 1.01 | locus YNR049C, strain mso1, stronger effect = lower value 0.994 | locus YOR001W, strain rrp6, stronger effect = lower value 1 | locus YOR070C, strain gyp1, stronger effect = lower value 0.999 | locus YOR080W, strain dia2, stronger effect = lower value 1.02 | locus YOR083W, strain WHI5, stronger effect = lower value 1 | locus YOR106W, strain vam3, stronger effect = lower value 1 | locus YOR231W, strain MKK1, stronger effect = lower value 1.02 | locus YOR265W, strain rbl2, stronger effect = lower value 0.998 | locus YOR270C, strain vph1, stronger effect = lower value 1 | locus YOR290C, strain snf2, stronger effect = lower value 1.01 | locus YPL051W, strain arl3, stronger effect = lower value 1 | locus YPL078C, strain atp4, stronger effect = lower value 0.989 | locus YPL106C, strain sse1, stronger effect = lower value 1.03 | locus YPL240C, strain hsp82, stronger effect = lower value 0.986 | locus YPL256C, strain CLN2, stronger effect = lower value 1.03

Reference: PubChem BioAssay AID1159580 (chemical genetic matrix, 2015)
